Experimental findings from PubChem BioAssay are described below.

Structures are written as SMILES.

The first experiment concerns the target Calmodulin-1 (Homo sapiens) (UniProt P0DP23). Briefly: calcium-bound CALM1 binders on microarrays, profiling panel, artefact control for SMM control-protein annotation, biochemical, small-molecule microarray, Cy5-labelled CALM1, plus calcium (AID 1112).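 Also: score merges spot fluorescence with signal to noise from triplicate slides.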 The note with it: Cy5-CALM1 binding fluorescence, higher = more signal.
`COc1ccc(-c2cc3c(c(CCc4ccccc4)n2)[Si](C(C)C)(C(C)C)OC3)cn1`: the composite z-score amounted to 0.151.
For `C=CCOC(=O)[C@H]1[C@@H]2C(=O)O[C@@H](c3ccccc3)[C@@H](c3ccccc3)N2[C@@H](c2ccc(OCCOC(=O)[C@@H]3C[C@@H]4C(=O)N[C@@H](CCCCNC(C)=O)C(=O)N4[C@@H]3c3ccc(O)cc3)cc2)[C@]12C(=O)Nc1ccc(I)cc12`, the composite z-score is -0.215.
For the compound `COc1ccc(CCNC(=O)[C@@]2(Sc3ccc(C)cc3)CC(=O)N(C3Cc4ccccc4C3)[C@@H]2c2ccc(CO)cc2)cc1`, the composite z-score is 0.616.
On the same count and under the same terms, under `COCCCNC(=O)[C@@]1(Sc2ccc(C)cc2)CC(=O)N(C2CCCCC2)[C@@H]1c1ccc(CO)cc1` stands 0.0573; under `COCCCNC(=O)[C@]1(CCS(=O)(=O)c2ccccc2)N=C(c2ccc(OCCCO)cc2)O[C@@H]1c1ccccc1N=[N+]=[N-]`, 0.893; under `CN(C)CCCNC(=O)[C@@H]1c2ccccc2C(=O)N(Cc2ccccc2Cl)[C@H]1c1ccc(CO)cc1`, -0.464.
The same measure, in the same setting: the figure for `CO[C@H]1O[C@H](CO)[C@@H](OC(=O)Nc2ccccc2-c2ccccc2)[C@H](OC(=O)Nc2ccc3c(c2)OCO3)[C@H]1OC(=O)Nc1ccc2c(c1)OCO2` is -0.187.
Regarding `CCCCCCCCCCC(O)C1C=CC2C(=O)N(C)C(=O)C2N1NC(=O)OC(C)(C)C` (stereo not drawn), the composite z-score turned out to be 0.953.

Tested on in a further experiment: not listed separately
Briefly: small-molecule microarray binders of probe aWnt5a, primary screen, biochemical, biotinylated probe, 635/667 nm fluorescence (AID 1113).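 Also: score merges 667 nm fluorescence intensity with signal-to-noise per printed feature.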 The conditions noted are these: higher = more signal.
`COC(=O)c1nc2oc1CC[C@@H](CO)NC(=O)N(C)Cc1cnnn1C[C@H](Cc1ccccc1)NC2=O` registered a composite z-score of -0.159.
The same measure, in the same setting: the figure for `CCOC(=O)C1=CC[C@@H](c2cccc(Cl)c2)N(S(=O)(=O)c2ccc(C)cc2)C1` is -0.232.
The same measure, in the same setting: the figure for `C=C(COC)/C(=C/C[C@H](OC(=O)c1ccncc1)c1ccccc1OCCO)c1cnc2ccccc2c1` is -0.0405; for `C[C@@H]1ON(c2ccc(C(=O)OC(C)(C)C)cc2)[C@H](c2ccc(O)cc2)[C@H]1C(=O)N1C(=O)OC[C@H]1Cc1ccccc1` it is 0.0215; for `CC(C)N1C(=O)C[C@@](C(=O)NCCCN(C)C)(c2ccc([N+](=O)[O-])cc2)[C@H]1c1ccc(CO)cc1` it is -0.113.
On the same count and under the same terms, under `COC(=O)C(CC#Cc1ccc2c(c1)[C@]1(C(=O)N2)[C@H](C(=O)N2CCN(c3ncccn3)CC2)[C@H]2C(=O)O[C@H](c3ccccc3)[C@H](c3ccccc3)N2[C@@H]1c1ccc(OCCO)cc1)C(=O)OC` stands -0.0792.
Turning to `CN(C)CCCNC(=O)[C@@]1(C)c2ccccc2C(=O)N(Cc2ccccc2)[C@H]1c1ccc(CO)cc1`, the composite z-score was 0.0026.
The same measure, in the same setting: the figure for `CC(C)C(=C=CC[C@H](O)c1cccc(OCCO)c1)C[C@H](O)c1cc(Cl)cc(Cl)c1O` is -0.126; for `COCCCNC(=O)[C@@]1(Cc2ccccc2N=[N+]=[N-])N=C(c2ccc(OCCCO)cc2)O[C@H]1c1ccccc1` it is 0.269.
In turn, `COc1ccc([Si](C)(C)[C@@H]2[C@@H](CC(=O)N3Cc4ccccc4C[C@H]3CO)O[C@]3(C(=O)N(Cc4cccc(N5C(=O)c6cccc7cccc5c67)c4)c4ccccc43)[C@H]2C)cc1` returned a composite z-score of -0.0685.
Turning to `COc1ccc([Si](C)(C)[C@@H]2[C@@H](CC(=O)N(CCO)Cc3ccccc3)O[C@]3(C(=O)N(Cc4cccc(N5CCOC5=O)c4)c4ccccc43)[C@H]2C)cc1`, the composite z-score is -0.173.
In turn, `CC(=O)c1ccc(C(O)C2C=CC3C(=O)N(c4ccccc4)C(=O)C3N2Nc2ccc(C#N)cc2)cc1` (stereo not drawn) gave a composite z-score of -0.172.
Same read-out and setting: the figure for `COC1OC[C@]2(C)[C@H]3C4=C(CN2C(=O)OC(C)(C)C)[C@H](C)C(CO)C(CO)C4CC[C@@H]13` (stereo partly drawn) is -0.0007; for `COCCCNC(=O)[C@@]1(Cc2ccccc2CN=[N+]=[N-])N=C(c2ccc(OCCCO)cc2)O[C@H]1c1ccccc1` it is 0.0257.
On the same count and under the same terms, the figure for `COc1cc(CO)cc(I)c1O[C@H]1C=C(C(=O)NCCO)C[C@@H](NCc2ccc(F)cc2)[C@@H]1O` is -0.202; for `C=CCC(OC(C)=O)[C@@H]1[C@@H](N(Cc2cccc3ccccc23)C(=O)Cc2ccc(F)cc2)c2cc(OCCCO)ccc2N1C(=O)c1ccc2ccccc2n1` (stereo partly drawn) it is -0.18.
Still for that read-out and setting: the figure for `[N-]=[N+]=Nc1ccccc1[C@H]1OC(c2ccc(OCCCO)cc2)=N[C@@]1(Cc1ccccc1)C(=O)N1CCCCC1` is 0.299.
The compound `O=C(NCc1ccccc1)[C@@H]1c2ccccc2C(=O)N(Cc2ccccc2C(F)(F)F)[C@H]1c1ccc(CO)cc1` showed a composite z-score of -0.252.
Same read-out and setting: the figure for `CC=CC(O)C1C=CC2C(=O)N(c3ccccc3)C(=O)C2N1Nc1ccccc1F` (stereo not drawn) is 0.339; for `O=C1O[C@H](c2ccccc2)[C@H](c2ccccc2)N2[C@H]1[C@@H](C(=O)O)[C@]1(C(=O)Nc3ccc(C#CC4=CCCCC4)cc31)[C@H]2c1ccc(O)cc1` it is -0.0792.
